For 13 molecules, Potency, outcome and activation results are on record in PubChem BioAssay (NCATS).

A number with no mark means an inactive call. Records with an inconclusive call do not appear. Activity calls are given as the source filed them. Unless noted, calls come from the whole dose curve; as a rule, active = well fitted curve in the direction sought with a large enough effect; inconclusive = small, poorly fitted or top-dose-only effect, or another doubt; inactive = no such curve, though single readings can be large; an effect the other way counts as inactive or inconclusive.

Assay [1] deals with DNA repair nuclease/redox regulator APEX1 (Homo sapiens) (UniProt P27695). The experiment in a line: qHTS Validation Assay for Inhibitors of the Human Apurinic/apyrimidinic Endonuclease 1 (APE1) (AID 1705;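 note: TAMRA fluorescence gain over two minutes as APE1 cuts a quenched THF abasic duplex; series mostly up to about 57 µM; % is set by controls: 0 for no effect and ±100 for the full control effect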). A digest of the protocol:
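Fluorogenic double-stranded THF abasic-site substrate (5'-TAMRA/3'-BHQ-2), 50 nM final. Enzyme preincubated with compound 15 min at room temperature, then substrate added. Kinetic fluorescence (ex 525/em 598 nm) read three times at 60 s intervals; activity taken as third-minus-first read difference.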
(In general: qHTS replaces the single test concentration by a dilution series.)

The nature of assay [2]: qHTS for differential inhibitors of proliferation of Plasmodium falciparum line 7G8 (AID 1815).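 Note: parasite growth measured after three days of incubation.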 Note: potency is the fitted concentration of half-maximal effect.
Assay [3] can be described thus: qHTS for differential inhibitors of proliferation of Plasmodium falciparum line GB4 (AID 1816).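 Note: parasite growth measured after 72 h incubation.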 Note: potency is the fitted concentration of half-maximal effect. The conditions noted are these: Potency: Plasmodium falciparum GB4 proliferation inhibition.
Assay [4] in a line: qHTS for differential inhibitors of proliferation of Plasmodium falciparum line 3D7 (AID 1876). Note: potency is the fitted concentration of half-maximal effect.
Assay [5] can be described thus: qHTS for differential inhibitors of proliferation of Plasmodium falciparum line D10 (AID 1877).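 Note: parasites grown with compound for 72 h before DNA staining.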 Note: potency is the fitted concentration of half-maximal effect.
A short description of assay [6]: qHTS for differential inhibitors of proliferation of Plasmodium falciparum line Dd2 (AID 1882). Note: nearly all actives have a fitted effect of over 65% in size. Note: potency is the fitted concentration of half-maximal effect. The conditions noted are these: Potency: Plasmodium falciparum Dd2 proliferation inhibition. A digest of the protocol: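 SYBR Green DNA fluorescence (ex 485, em 535 nm) after overnight lysis quantifies parasite growth; compound exposure lasted 72 h at 37 C on infected red cells at 2.5% hematocrit, 0.3% parasitemia (final). Artemisinin 0.29 uM and vehicle wells define normalization.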

Assay [7] is described as follows: qHTS for differential inhibitors of proliferation of Plasmodium falciparum line W2 (AID 1883).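 Note: potency is the fitted concentration of half-maximal effect; parasites grown with compound for 72 h before lysis and staining.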 The conditions noted are these: Potency: Plasmodium falciparum W2 proliferation inhibition.
The nature of assay [8]: qHTS for differential inhibitors of proliferation of Plasmodium falciparum line HB3 (AID 1886).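 Note: parasites grown with compound for 72 h before SYBR Green readout.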 Note: potency is the fitted concentration of half-maximal effect. The note with it: Potency: Plasmodium falciparum HB3 proliferation inhibition.
A short description of assay [9]: Cell Viability - LYMP2-010 (AID 981).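 Note: cells exposed to compound for 24 hours at 37 °C; % is set by controls: 0 for no effect and ±100 for the full control effect; nearly all actives have a fitted effect of over 55% in size.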 An outline of the steps:
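CellTiter-Glo ATP luminescence measured cytotoxicity after 24 h compound exposure at 37 C. LYMP2-010 cells were seeded at 2500/well, with tetraoctylammonium bromide as control; concentration-response curves gave AC50 values by the Hill equation.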

For assay [10], the target named is Bile acid receptor (Homo sapiens) (UniProt Q96RI1). The experiment in a line: qHTS assay for small molecule antagonists of farnesoid X receptor signaling (AID 588526; calls by dose curve; note: % is set by controls: 0 for no effect and ±100 for the full control effect). An outline of the steps: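 Antagonist mode: titrated compounds tested against chenodeoxycholic acid stimulation (normalized to 50 uM CDCA and DMSO) in GeneBLAzer HEK293T cells for 16 h. Beta-lactamase read by CCF4 fluorescence; IC50 from Hill fits.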

For assay [11], the target named is DNA dC->dU-editing enzyme APOBEC-3G (Homo sapiens) (UniProt Q9HC16). The experiment in a line: qHTS for inhibitors of Vif-A3G interactions: Validation (AID 588379). Note: 0% is about no effect. An outline of the steps:
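Yellow fluorescence (Ex 488, Em 500-530) of Vif-coexpressing HeLa A3G-eYFP cells, scanned by Acumen cytometer, reports blocked A3G degradation. Cells plated at 700/well overnight at 37 deg C before compound addition, then a further overnight compound incubation at 37 deg C.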

The target in assay [12] is Rap guanine nucleotide exchange factor 3 (Homo sapiens) (UniProt O95398). Put plainly: Confirmatory qHTS for agonist of cAMP-regulated guanine nucleotide exchange factor 3 (EPAC1) (AID 1645881).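 Note: EPAC1 catalysed release of BODIPY-GDP from Rap1B seen as fluorescence loss; nearly all actives have a fitted effect of over 75% in size.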
Assay [13] concerns the target Rap guanine nucleotide exchange factor 4 (Homo sapiens) (UniProt Q8WZA2). The experiment in a line: Confirmatory qHTS for agonist of cAMP-regulated guanine nucleotide exchange factor 4 (EPAC2) (AID 1645884).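 Note: nucleotide exchange releases bodipy-GDP from Rap1 and this lowers its fluorescence; % is set by controls: 0 for no effect and ±100 for the full control effect; nearly all actives have a fitted effect of over 65% in size.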
A short description of assay [14]: Cell Viability - Jurkat (AID 426;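 active = dose-dependent loss of cell ATP signal giving a full or clear fitted curve, ranked by lower potency value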;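 note: potency is the fitted concentration of half-maximal effect; cells exposed to compound for 40 hours at 37 °C before ATP read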). The note with it: qHTS. A digest of the protocol:
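Cytotoxicity taken as drop in cellular ATP (CellTiter-Glo luminescence, 20 min room temperature) after 40 hr, 37C treatment of 5000 Jurkat Clone E6-1 cells per well; concentration-response fitted with Hill equation for AC50.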

Assay [15] in a line: Cell Viability - Mesenchymal (AID 546).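 Note: cells exposed to compound for 40 hours before reading; 0% = DMSO only and -100% = 100 µM tamoxifen.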 A digest of the protocol: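 Human renal mesenchymal cells (glomerulus-derived), 1000 cells/well, 5 hr 37 °C pre-incubation; compound 40 hr, 37 °C; CellTiter-Glo, 20 min RT; luminescence; AC50 via Hill equation.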
In assay [16] the target is Peroxisome proliferator-activated receptor gamma (Homo sapiens) (UniProt P37231). Put plainly: qHTS assay for small molecule agonists of peroxisome proliferator-activated receptor gamma signaling (AID 588536; active = well fitted curve in the direction sought with a large enough effect in the signal ratio, with a control signal flat, not every such curve was filed as active; the % refers to the signal ratio). An outline of the steps: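 Using GeneBLAzer HEK293 cells, response was quantified by CCF4 fluorescence and normalized between basal DMSO (0%) and rosiglitazone 2 uM (100%); curves yielded half-maximal stimulation concentration and efficacy.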

The target of assay [17] is ATP-dependent 6-phosphofructokinase (Trypanosoma brucei brucei) (UniProt O15648). Put plainly: qHTS Assay to Find Inhibitors of T. brucei phosphofructokinase: hit validation (AID 492961). Note: series mostly up to about 51 µM; % is set by controls: 0 for no effect and ±100 for the full control effect. An outline of the steps:
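Luminescence from ADP-Glo reports ADP generated as T. brucei PFK (1.25 nM) phosphorylates 0.5 mM fructose-6-phosphate using 0.1 mM ATP. Reactions ran 45 min at room temperature, pH 8.0.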

Assay [18] can be described thus: qHTS assay for small molecule disruptors of the mitochondrial membrane potential - 1 hr assay (AID 651754; calls by dose curve; note: % is set by controls: 0 for no effect and ±100 for the full control effect; nearly all actives have a fitted effect of over 35% in size). A digest of the protocol: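 Mitochondrial potential in living HepG2 cells after 1 hr compound treatment at 37C was read with Mito-MPS dye added for a further 30 min. Red aggregate and green monomer fluorescence were measured; loss of potential leaves dye as cytoplasmic monomers.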

Assay [19] concerns the target Muscarinic acetylcholine receptor M1 (Rattus norvegicus) (UniProt P08482). The experiment in a line: qHTS Assay for Antagonists of Acetylcholine Muscarinic M1 Receptor: Measurement of IP-One Response (AID 944). Note: potency is the fitted concentration of half-maximal effect; nearly all actives have a fitted effect of over 75% in size. A digest of the protocol: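 IP1 accumulation measured via TR-FRET between d2-IP1 and Eu-cryptate anti-IP1 antibody after carbachol (200 nM, EC80) stimulation for 30 min; rat M1-transfected CHO cells received compound 10 min before agonist.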

Rap guanine nucleotide exchange factor 4 (Homo sapiens), sequence (Q8WZA2 whole entry, looked up): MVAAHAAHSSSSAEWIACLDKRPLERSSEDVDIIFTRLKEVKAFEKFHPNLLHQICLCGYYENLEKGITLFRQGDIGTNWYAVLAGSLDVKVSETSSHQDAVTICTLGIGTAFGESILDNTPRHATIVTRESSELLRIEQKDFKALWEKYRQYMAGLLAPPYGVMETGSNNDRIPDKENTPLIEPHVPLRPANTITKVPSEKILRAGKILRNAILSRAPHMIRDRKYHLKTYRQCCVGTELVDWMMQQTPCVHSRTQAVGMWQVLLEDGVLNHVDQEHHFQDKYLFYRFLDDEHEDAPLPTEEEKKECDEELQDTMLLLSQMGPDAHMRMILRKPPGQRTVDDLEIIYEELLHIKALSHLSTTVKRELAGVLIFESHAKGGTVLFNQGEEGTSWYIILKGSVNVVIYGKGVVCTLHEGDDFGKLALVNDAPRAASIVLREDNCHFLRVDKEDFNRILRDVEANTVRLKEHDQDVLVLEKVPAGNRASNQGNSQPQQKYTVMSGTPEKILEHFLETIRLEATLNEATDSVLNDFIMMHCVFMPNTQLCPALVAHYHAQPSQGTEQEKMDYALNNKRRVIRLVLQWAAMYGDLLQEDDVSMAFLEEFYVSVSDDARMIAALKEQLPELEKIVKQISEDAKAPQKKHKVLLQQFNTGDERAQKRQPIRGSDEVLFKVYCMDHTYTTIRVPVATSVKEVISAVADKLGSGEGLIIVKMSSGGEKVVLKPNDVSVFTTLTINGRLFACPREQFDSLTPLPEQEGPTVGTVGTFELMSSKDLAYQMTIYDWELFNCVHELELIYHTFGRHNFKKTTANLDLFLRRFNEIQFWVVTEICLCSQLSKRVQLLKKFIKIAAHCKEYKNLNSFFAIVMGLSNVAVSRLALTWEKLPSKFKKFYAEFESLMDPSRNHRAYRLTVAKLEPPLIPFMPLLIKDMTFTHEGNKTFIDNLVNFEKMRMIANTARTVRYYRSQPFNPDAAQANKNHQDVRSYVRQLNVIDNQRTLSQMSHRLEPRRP
DNA dC->dU-editing enzyme APOBEC-3G (Homo sapiens), sequence (Q9HC16 whole entry, looked up): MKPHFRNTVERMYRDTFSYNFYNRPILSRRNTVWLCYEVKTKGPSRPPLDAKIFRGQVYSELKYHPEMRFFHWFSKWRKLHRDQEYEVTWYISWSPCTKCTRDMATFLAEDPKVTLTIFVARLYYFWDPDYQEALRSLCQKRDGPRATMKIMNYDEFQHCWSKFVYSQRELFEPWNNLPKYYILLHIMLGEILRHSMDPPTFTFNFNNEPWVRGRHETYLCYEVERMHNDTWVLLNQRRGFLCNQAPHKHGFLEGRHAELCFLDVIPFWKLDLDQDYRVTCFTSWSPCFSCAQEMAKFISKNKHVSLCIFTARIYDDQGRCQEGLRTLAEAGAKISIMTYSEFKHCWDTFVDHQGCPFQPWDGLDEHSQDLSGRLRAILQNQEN
Rap guanine nucleotide exchange factor 3 (Homo sapiens), sequence (O95398 whole entry, looked up): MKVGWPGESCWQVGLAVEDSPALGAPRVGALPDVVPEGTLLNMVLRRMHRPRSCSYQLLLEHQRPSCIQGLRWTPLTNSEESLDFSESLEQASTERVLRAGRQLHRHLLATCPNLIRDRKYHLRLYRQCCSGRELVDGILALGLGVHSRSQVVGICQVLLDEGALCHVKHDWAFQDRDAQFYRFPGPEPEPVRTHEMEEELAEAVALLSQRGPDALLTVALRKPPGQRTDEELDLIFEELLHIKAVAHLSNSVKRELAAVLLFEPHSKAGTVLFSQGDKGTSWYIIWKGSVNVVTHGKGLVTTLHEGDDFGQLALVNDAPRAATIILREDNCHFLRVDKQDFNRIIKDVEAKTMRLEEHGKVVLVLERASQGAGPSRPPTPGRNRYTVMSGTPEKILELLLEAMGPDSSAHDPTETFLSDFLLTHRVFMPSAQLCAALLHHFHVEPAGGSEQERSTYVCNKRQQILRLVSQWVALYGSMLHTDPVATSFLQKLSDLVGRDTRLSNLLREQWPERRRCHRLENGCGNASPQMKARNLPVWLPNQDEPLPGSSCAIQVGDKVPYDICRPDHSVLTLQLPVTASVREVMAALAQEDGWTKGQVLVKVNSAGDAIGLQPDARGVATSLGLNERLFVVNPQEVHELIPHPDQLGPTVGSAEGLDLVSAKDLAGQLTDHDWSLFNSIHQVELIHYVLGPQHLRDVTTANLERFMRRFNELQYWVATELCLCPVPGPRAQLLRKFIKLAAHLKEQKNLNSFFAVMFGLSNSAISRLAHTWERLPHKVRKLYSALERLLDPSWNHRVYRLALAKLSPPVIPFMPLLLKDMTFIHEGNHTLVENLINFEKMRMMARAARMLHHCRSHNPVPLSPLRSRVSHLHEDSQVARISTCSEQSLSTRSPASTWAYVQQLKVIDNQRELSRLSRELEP
DNA repair nuclease/redox regulator APEX1 (Homo sapiens), sequence (P27695 whole entry, looked up): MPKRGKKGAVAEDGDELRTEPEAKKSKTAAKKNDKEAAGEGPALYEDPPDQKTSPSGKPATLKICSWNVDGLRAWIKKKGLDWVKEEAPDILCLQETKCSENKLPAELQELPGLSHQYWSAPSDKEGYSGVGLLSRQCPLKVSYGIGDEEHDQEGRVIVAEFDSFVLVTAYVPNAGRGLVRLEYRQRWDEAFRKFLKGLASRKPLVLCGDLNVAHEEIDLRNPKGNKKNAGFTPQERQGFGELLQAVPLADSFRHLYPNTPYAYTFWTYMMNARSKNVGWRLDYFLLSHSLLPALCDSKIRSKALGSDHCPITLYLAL
Bile acid receptor (Homo sapiens), sequence (Q96RI1 whole entry, looked up): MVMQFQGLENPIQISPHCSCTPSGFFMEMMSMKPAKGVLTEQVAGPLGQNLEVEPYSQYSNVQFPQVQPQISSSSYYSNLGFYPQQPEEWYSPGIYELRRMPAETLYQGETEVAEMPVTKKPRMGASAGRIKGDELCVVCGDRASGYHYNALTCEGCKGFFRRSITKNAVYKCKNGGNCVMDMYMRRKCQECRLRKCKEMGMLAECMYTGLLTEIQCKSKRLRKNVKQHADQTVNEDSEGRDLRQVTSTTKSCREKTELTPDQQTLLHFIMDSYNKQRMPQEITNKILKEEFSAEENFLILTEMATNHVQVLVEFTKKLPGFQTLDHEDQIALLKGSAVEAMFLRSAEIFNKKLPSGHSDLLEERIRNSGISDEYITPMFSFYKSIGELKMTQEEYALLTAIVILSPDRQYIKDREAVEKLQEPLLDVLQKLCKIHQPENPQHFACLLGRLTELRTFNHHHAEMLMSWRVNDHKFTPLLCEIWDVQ
Peroxisome proliferator-activated receptor gamma (Homo sapiens), sequence (P37231 whole entry, looked up): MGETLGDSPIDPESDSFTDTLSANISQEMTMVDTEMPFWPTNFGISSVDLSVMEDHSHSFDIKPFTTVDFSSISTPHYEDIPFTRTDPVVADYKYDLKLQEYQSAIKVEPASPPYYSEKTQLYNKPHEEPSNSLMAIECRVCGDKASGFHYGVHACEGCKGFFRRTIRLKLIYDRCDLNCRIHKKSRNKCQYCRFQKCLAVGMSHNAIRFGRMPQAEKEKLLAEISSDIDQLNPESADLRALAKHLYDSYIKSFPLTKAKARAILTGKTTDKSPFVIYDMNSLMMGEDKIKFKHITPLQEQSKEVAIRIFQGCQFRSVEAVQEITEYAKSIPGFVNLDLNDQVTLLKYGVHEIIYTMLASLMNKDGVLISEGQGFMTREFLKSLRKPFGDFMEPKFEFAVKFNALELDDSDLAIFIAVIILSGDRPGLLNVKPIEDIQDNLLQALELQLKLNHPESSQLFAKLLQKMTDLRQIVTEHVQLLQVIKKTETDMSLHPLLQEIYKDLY
Muscarinic acetylcholine receptor M1 (Rattus norvegicus), sequence (P08482 whole entry, looked up): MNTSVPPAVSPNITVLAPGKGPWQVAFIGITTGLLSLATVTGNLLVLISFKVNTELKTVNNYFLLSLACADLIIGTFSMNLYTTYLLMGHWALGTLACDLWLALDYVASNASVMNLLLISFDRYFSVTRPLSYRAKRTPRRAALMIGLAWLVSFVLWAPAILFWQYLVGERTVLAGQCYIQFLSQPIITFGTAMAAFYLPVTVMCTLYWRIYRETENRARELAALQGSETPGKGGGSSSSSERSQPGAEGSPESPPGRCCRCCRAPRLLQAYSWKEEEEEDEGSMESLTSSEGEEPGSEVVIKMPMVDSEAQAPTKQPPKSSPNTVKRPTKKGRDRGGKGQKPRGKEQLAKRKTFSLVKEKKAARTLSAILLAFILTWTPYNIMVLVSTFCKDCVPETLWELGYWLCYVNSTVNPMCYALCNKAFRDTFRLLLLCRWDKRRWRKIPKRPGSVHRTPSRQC
ATP-dependent 6-phosphofructokinase (Trypanosoma brucei brucei), sequence (O15648 whole entry, looked up): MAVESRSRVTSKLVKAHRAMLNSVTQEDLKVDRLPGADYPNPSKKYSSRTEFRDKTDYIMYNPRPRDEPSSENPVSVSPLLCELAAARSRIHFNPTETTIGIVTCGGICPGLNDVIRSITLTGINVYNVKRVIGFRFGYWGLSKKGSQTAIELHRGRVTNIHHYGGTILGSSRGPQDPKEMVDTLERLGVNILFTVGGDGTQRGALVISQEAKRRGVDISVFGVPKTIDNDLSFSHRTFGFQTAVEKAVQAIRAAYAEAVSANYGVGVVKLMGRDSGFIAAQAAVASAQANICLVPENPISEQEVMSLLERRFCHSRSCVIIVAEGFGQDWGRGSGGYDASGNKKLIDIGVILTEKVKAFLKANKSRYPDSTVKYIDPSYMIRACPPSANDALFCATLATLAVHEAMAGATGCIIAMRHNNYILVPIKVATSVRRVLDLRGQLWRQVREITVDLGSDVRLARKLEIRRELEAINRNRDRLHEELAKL

Regarding `CCCN1CCc2cccc3c2C1Cc1ccc(O)c(O)c1-3` (stereo not given), the Potency result in assay [1] is “inactive”. For the same molecule, the Potency in assay [2] is 2.24 µM (active); in assay [3], 2 µM (active); in assay [4] it was 2.51 µM (active); in assay [5] it was 2.51 µM (active); in assay [6], 3.16 µM (active); in [7], 2 µM (active). Also, in assay [8], the Potency was 2 µM (active).

For the molecule `ClC(Cl)=C(c1ccc(Cl)cc1)c1ccc(Cl)cc1`, in assay [9], the Potency entry was “inactive”. For the same molecule, in assay [10], the molecule was called inactive.

Regarding `Cc1nnc2ccc(-c3cccc(C(F)(F)F)c3)nn12`, the outcome in [11] was inactive.

On to `CCCN(C/C=C\I)[C@@H]1CCc2ccc(O)cc2C1`, for which the outcome in assay [11] was inactive.

For `CC(=O)OC1CC2C(C)(C)C(=O)C=C[C@]2(C)C2CC[C@]3(C)C(=CC(=O)OC3c3ccoc3)[C@]12C` (stereo not given in full), the Potency result in assay [12] and in assay [13] was “inactive” in each case.

As to `C=CCc1ccc(OC)cc1`, the Potency in assay [14] was > 92 µM. In addition, the molecule was called inactive in [15] and in assay [16].

On to `O=C1C=CC(=O)c2c(O)cccc21`, for which the Potency result in assay [12] and in assay [13] was “inactive” each time.

On to `C[C@]12CC[C@H](O)CC1=CCC1C2CC[C@]2(C)C(=O)CC[C@@H]12` (stereo not given in full), for which the Potency entry in assay [1], in [2], in [3], in [4], in [5] and in [6] was “inactive” each time. The Potency result in assay [8] and in [17] was “inactive” each time. The molecule was called inactive in [11].

In the case of `CNCC[C@@H](Oc1ccc(C(F)(F)F)cc1)c1ccccc1`, the Potency result in assay [1] is “inactive”. In addition, the Potency in assay [7] was 4.47 µM (active).

As for `COP(=S)(OC)Oc1ccc([N+](=O)[O-])cc1`, the Potency in [14] is > 92 µM. The Potency result in assay [9] and in assay [18] was “inactive” throughout. In addition, the molecule was classed as inactive in assay [10].

For the molecule `CC(C)[C@@]1(NC(=O)[C@@H]2C[C@@H]3c4cccc5[nH]cc(c45)C[C@H]3N(C)C2)O[C@@]2(O)C3CCCN3C(=O)[C@H](Cc3ccccc3)N2C1=O` (stereo not given in full), the Potency entry in assay [1] was “inactive”. In addition, the Potency in [2] is 0.316 µM (active); in assay [3] it was 1.12 µM (active); in assay [4] it was 1 µM (active); in [5], 2.24 µM (active); in [6], 1.41 µM (active); in [7] it was 0.891 µM (active). Besides, the Potency in [8] is 0.891 µM (active).

For `O=C1c2ccccc2-c2cccc3cccc1c23`, the Potency entry in assay [12] and in assay [13] was “inactive” in each case.

Consider `O=C(OC1CCN(CCCl)CC1)C(c1ccccc1)c1ccccc1`, for which the Potency in assay [19] was 562 nM (active); in assay [2], 7.94 µM (active); in [3], 5.62 µM (active); in assay [4] it was 12.6 µM (active); in [5], 12.6 µM (active); in assay [6], 7.08 µM (active). The figures for the Potency in assay [7] and in [8] were 2.24 µM (active) and 11.2 µM (active), respectively. In addition, the Potency result in [1] and in assay [12] was “inactive” in each case. For the same molecule, in assay [13], the activation was 6.37% [at 17.1 µM, percent relative to cAMP agonist control].
